Structures are written as SMILES. About 83,000 compounds went through this panel and 20% of them were active in at least one assay; those are over-represented in the sample as a whole.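 Negative percent growth values reflect cell death: -40 means 40% of the cells present at the start died, and -100 means all died.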 Active and inactive are the calls of the source. How the source made its calls: active means growth percent below 10; inactive means the rest.

The subject of one experiment is NCI-H460 lung. The experiment in a line: NCI-60 one-dose screen, 48 h (100 = growth as untreated, 0 = no growth, -100 = all killed). The settings on record: 10 µM unless noted.
Turning to `CC1=C(C(=O)OC(C)C)C(c2cccc(O)c2)NC(=S)N1` (stereo unspecified), the growth was 110% (inactive). As for `C[C@H](Nc1nc(NCCc2ccccc2)nc2ccccc12)c1ccccc1`, the growth is -75.3% (active). Still for that read-out and setting: the figure for `COc1ccc(-c2c(Nn3cnnn3)no[n+]2[O-])cc1` is 39.5% (inactive); for `Cn1cc(NC(=O)c2cc(NC(=O)c3ccc(C#Cc4ccccc4)cc3)cn2C)cc1C(=O)NCCCN1CCOCC1` it is -15.3% (active). Same read-out and setting: the figure for `COc1cc(NC(=O)c2cccc(C3CCc4c(cc(OC)c(OC)c4OC)O3)c2)cc(OC)c1OC` (stereo unspecified) is 29.1% (inactive); for `COc1ccc(-c2nnc3ccc(N/N=C/c4ccc(C)cc4)nn23)cc1` it is 51.2% (inactive). Still for that read-out and setting: then `Cc1ccc(-n2c(-c3cc4ccccc4nc3Cl)noc2=O)cc1`, with 90.6% (inactive); and `CC(=O)Oc1ccccc1C(=O)[Se]CC(=O)Nc1cccc(C(F)(F)F)c1`, with 0.365% (active); and `CCCCNC(=S)Nc1ccc(OCc2nc3ccccc3[nH]2)cc1`, with 69.7% (inactive). Consider `COc1ccc(-c2nc3cc(C)ccc3n2CC(=O)N=Nc2c(O)[nH]c3ccccc23)cc1`, for which the growth was -17.7% (active). Same read-out and setting: then `COc1ccc(-c2nc3ccc(C(=O)NN4C(=O)c5ccc([N+](=O)[O-])cc5C4=O)cc3[nH]2)cc1`, with 100% (inactive); and `CN(C)c1ccnc(CNCCSC2(c3ccccc3)c3ccccc3C=Cc3ccccc32)c1`, with -87.4% (active).

With `COc1cc2c(c(OC)c1OC)C(=O)CC(c1cccc(NC(=O)c3cc(NC(=O)[C@@H](N)CO)ccc3C)c1)O2` (stereo partly specified), the growth was 123% (inactive). Same read-out and setting: then `COc1ccc(C(=O)/C=C/c2c(F)cccc2Cl)cc1S(N)(=O)=O`, with 3.49% (active). Same read-out and setting: then `O=C(Nc1cccc(-n2cnc3cc(-c4ccc(O)cc4)ccc32)c1)C1CC1`, with 7.41% (active).

In the case of `COc1ccc(C2(SCCNCc3cc(N(C)C)ccn3)c3ccccc3C=Cc3ccccc32)cc1`, the growth is -14% (active). The same measure, in the same setting: the figure for `COc1ccc(C2=NN(c3ccccc3)C(c3ccc(OC)c(OCc4ccccc4)c3)C2)cc1OC` (stereo unspecified) is 105% (inactive); for `CC1=C(C(=O)c2ccccc2)C(c2ccc(-n3cncn3)cc2)n2c(nc3ccccc32)N1` (stereo unspecified) it is 80.5% (inactive). Still for that read-out and setting: then `CN(C)CCCNC(=O)c1cc(NC(=O)c2cc(NC(=O)c3ccc(C#Cc4ccccc4)cc3)cn2C)cn1C`, with -28.9% (active).

A further experiment relates to HOP-92 NSCLC. The description is as above. The settings on record: 10 µM unless noted.
For the compound `N/C(=N\N=C\c1ccc([N+](=O)[O-])cc1)c1c(N)nc(=S)[nH]c1-c1ccc(Cl)cc1Cl`, the growth is 2.04% (active). The same measure, in the same setting: the figure for `CC1(c2cc3cc(Cl)ccc3oc2=O)NC(=O)c2c(/C=C/C(=O)OC3CC4CCC3(C)C4(C)C)cccc2N1` (stereo unspecified) is 40.8% (inactive); for `O=C(N=Nc1c(O)[nH]c2ccc(Cl)cc12)c1ccc2nc(-c3ccccc3)[nH]c2c1` it is 77% (inactive). Same read-out and setting: then `O=C(O)c1cccc(-c2ccc(/C=N/NC(=O)c3[nH]c4ccc(Br)cc4c3-c3ccccc3)o2)c1`, with 69.1% (inactive); and `CC1(C)CC[C@]2(C(=O)Nc3ccccc3)CC[C@]3(C)C(=CCC4[C@@]5(C)C[C@@H](O)[C@H](O)[C@@](C)(CO)C5CC[C@]43C)C2C1` (stereo partly specified), with 39.1% (inactive); and `O=c1[nH]c2ccccc2cc1CSc1cccc(Nc2nccc(-c3ccc4ccccc4c3)n2)c1`, with 117% (inactive). The same measure, in the same setting: then `CSc1ccc(NC(=O)c2ccc3nnn(/C(C#N)=C/c4ccccn4)c3c2)cc1`, with -77.6% (active); and `Cc1c(C(=O)NNC(=O)c2ccc(Cl)cc2)nnn1-c1ccc(Cl)cc1`, with 79.1% (inactive). For the compound `CNC(=O)c1cc(Oc2ccc3nc(NC(=O)Nc4cccc(OC(F)(F)F)c4)sc3c2)ccn1`, the growth is -63% (active).

For `CC1=C(C(=O)OC(C)C)C(c2cccc(O)c2)NC(=S)N1` (stereo unspecified), the growth was 110% (inactive). Same read-out and setting: the figure for `C[C@H](Nc1nc(NCCc2ccccc2)nc2ccccc12)c1ccccc1` is -81.1% (active); for `COc1ccc(-c2c(Nn3cnnn3)no[n+]2[O-])cc1` it is 26% (inactive); for `Cn1cc(NC(=O)c2cc(NC(=O)c3ccc(C#Cc4ccccc4)cc3)cn2C)cc1C(=O)NCCCN1CCOCC1` it is -11.5% (active). Still for that read-out and setting: the figure for `COc1cc(NC(=O)c2cccc(C3CCc4c(cc(OC)c(OC)c4OC)O3)c2)cc(OC)c1OC` (stereo unspecified) is 52.4% (inactive); for `COc1ccc(-c2nnc3ccc(N/N=C/c4ccc(C)cc4)nn23)cc1` it is 18.9% (inactive); for `Cc1ccc(-n2c(-c3cc4ccccc4nc3Cl)noc2=O)cc1` it is 70.6% (inactive).

On to `CC(=O)Oc1ccccc1C(=O)[Se]CC(=O)Nc1cccc(C(F)(F)F)c1`, for which the growth was -60.3% (active). Still for that read-out and setting: the figure for `CCCCNC(=S)Nc1ccc(OCc2nc3ccccc3[nH]2)cc1` is 96.2% (inactive); for `COc1ccc(-c2nc3ccc(C(=O)NN4C(=O)c5ccc([N+](=O)[O-])cc5C4=O)cc3[nH]2)cc1` it is 81% (inactive); for `CN(C)c1ccnc(CNCCSC2(c3ccccc3)c3ccccc3C=Cc3ccccc32)c1` it is -17.2% (active). Still for that read-out and setting: then `COc1cc2c(c(OC)c1OC)C(=O)CC(c1cccc(NC(=O)c3cc(NC(=O)[C@@H](N)CO)ccc3C)c1)O2` (stereo partly specified), with 114% (inactive); and `COc1ccc(C(=O)/C=C/c2c(F)cccc2Cl)cc1S(N)(=O)=O`, with 9.66% (active); and `O=C(Nc1cccc(-n2cnc3cc(-c4ccc(O)cc4)ccc32)c1)C1CC1`, with 125% (inactive).

With `COc1ccc(C2(SCCNCc3cc(N(C)C)ccn3)c3ccccc3C=Cc3ccccc32)cc1`, the growth is 0.307% (active). The same measure, in the same setting: the figure for `COc1ccc(C2=NN(c3ccccc3)C(c3ccc(OC)c(OCc4ccccc4)c3)C2)cc1OC` (stereo unspecified) is 109% (inactive).

`CC1=C(C(=O)c2ccccc2)C(c2ccc(-n3cncn3)cc2)n2c(nc3ccccc32)N1` (stereo unspecified): the growth is 76.1% (inactive). On the same count and under the same terms, the figure for `CN(C)CCCNC(=O)c1cc(NC(=O)c2cc(NC(=O)c3ccc(C#Cc4ccccc4)cc3)cn2C)cn1C` is -26% (active).

Source of the values: PubChem BioAssay (NCI).
